Assay outcomes as filed in PubChem.
Integrin act MD – activators of alpha7 integrin expression for muscular dystrophy. alpha7betagal myoblasts, beta-gal FDG fluorescence, 48 h. 350,000 tested, 0.064% active. Potency, µM (top dose mostly 38.3 µM), inactives show at the top dose activation, most hits filed as activators. AID 624291;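 also: potency is read from the fitted curve at half-maximal effect; 100% = response of the positive control SU9516; nearly all actives have a fitted effect of over 60% in size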
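Alpha7betagal+/- myoblasts (passage 13) were plated 16-24 hr, then exposed to compounds (1:260 dilution of DMSO stock) for 48 hours at 37C. After MPER lysis, β-galactosidase reporter activity was read as FDG fluorescence (ex 480/em 540) after 30 minutes.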
ASM inhibitor – human S-ASM enzyme inhibition. placental ASM, HMU-PC fluorogenic substrate, 60 min. Potency, µM (highest dose often 57.5 µM), for the others: at the highest dose activity change, negative = inhibition, hits mostly inhibitors. 340,000 tested, 0.006% active. P17405; also: potency is read from the fitted curve at half-maximal effect
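Human placenta-derived ASM preincubated with compound 10 min at room temperature, then reacted with 9 uM (final) fluorogenic HMU-PC substrate for 60 min at 37 C. Stop solution raises pH to 10; fluorescence read at Ex 386/Em 447 nm.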
RXFP1 ag – RXFP1 (human) receptor agonism | Q9HBX9 | HEK293T-RXFP1 cAMP TR-FRET, 30 min; response scale: percent of porcine relaxin response, buffer zero | Potency, µM (doses to about 57.5 µM), for the others: at the highest dose activation, hits mostly activators | 370,000 tested, 0.3% active | AID 2676; also: potency is read from the fitted curve at half-maximal effect; % is scaled to controls: 0 for no effect and ±100 for the full control effect; nearly all actives have a fitted effect of over 60% in size
Target sequence (Q9HBX9 whole entry, looked up): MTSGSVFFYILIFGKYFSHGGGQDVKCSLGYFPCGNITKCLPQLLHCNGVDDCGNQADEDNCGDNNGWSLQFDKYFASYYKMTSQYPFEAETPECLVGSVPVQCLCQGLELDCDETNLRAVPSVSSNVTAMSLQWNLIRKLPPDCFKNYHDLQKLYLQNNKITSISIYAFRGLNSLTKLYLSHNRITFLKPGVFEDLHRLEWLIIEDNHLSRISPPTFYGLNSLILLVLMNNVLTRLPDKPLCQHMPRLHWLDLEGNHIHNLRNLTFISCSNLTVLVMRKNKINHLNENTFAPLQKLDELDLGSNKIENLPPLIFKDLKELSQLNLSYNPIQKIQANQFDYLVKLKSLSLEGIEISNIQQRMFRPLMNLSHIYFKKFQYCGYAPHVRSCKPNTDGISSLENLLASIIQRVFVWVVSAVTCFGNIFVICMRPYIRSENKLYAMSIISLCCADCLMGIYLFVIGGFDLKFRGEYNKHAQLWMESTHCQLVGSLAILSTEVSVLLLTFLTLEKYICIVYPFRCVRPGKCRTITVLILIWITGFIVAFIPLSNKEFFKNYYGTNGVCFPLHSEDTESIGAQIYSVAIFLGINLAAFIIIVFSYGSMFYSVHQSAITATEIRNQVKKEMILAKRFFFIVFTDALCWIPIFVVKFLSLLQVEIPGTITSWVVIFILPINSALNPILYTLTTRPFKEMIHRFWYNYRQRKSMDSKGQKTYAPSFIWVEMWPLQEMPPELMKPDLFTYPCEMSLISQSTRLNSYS
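HEK293T cells stably expressing RXFP1 were pretreated with the PDE4 inhibitor Ro 20174, exposed to compounds for 30 min at 37C, lysed, and cAMP was read by TR-FRET. Data normalized to buffer (basal) and 29 nM porcine relaxin (100%).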
gsp antag – antagonizes gsp, the McCune-Albright syndrome mutation; 340,000 tested, 0.4% active; gsp-mutant cells, cAMP HTRF, 30 min; Potency, µM (titrated, usually from 76.9 µM), without a hit: top-dose activity change, negative = inhibition, most hits filed as inhibitors; calls by dose curve; cell line not stated here;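 also: intracellular cAMP measured with PDE inhibitor Ro 20-1724 present during compound exposure; potency is read from the fitted curve at half-maximal effect; % is scaled to controls: 0 for no effect and ±100 for the full control effect; nearly all actives have a fitted effect of over 65% in size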
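HTRF cAMP measurement after 30 min RT detection following 30 min, 37C compound treatment alongside […] (added as 300 uM solution) in G418-selected cells seeded at 2000/well and grown 16–24 h.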
gsp agonist – agonists of gsp mutant (McCune-Albright syndrome); gsp mutant cells, cAMP HTRF, 30 min; Potency, µM (highest dose often 76.9 µM), for inactives: top-dose activation (cAMP increase), most hits filed as activators; 340,000 tested, 0.13% active; active = well fitted activation curve with a large enough effect; inconclusive = small, poorly fitted or top-dose-only effect, or another doubt; inactive = no such curve, though single readings can be large or run the other way; cell line not stated here;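 also: phosphodiesterase inhibitor Ro 20-1724 added with compounds to block cAMP breakdown; potency is read from the fitted curve at half-maximal effect; nearly all actives have a fitted effect of over 60% in size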
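Cells stably selected in G418 were plated at 2000/well, grown 16-24 hr, then given compounds in DMSO with the PDE inhibitor […] (300 uM solution added) for 30 min at 37C; cAMP was read by HTRF.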
RXFP1 antag – RXFP1 (human) relaxin receptor antagonism. AID 1259400. activity change, negative = inhibition, % at 57.5 µM. Q9HBX9. HEK293-RXFP1, relaxin-stimulated cAMP HTRF, 30 min; active compounds read low. 350,000 tested, 0.59% active;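 active = activity change of -60% or lower, but not beyond a set lower limit; inconclusive = change between -60% and -40%, or beyond the set limit; inactive = change above -40%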; also: % is scaled to controls: 0 for no effect and ±100 for the full control effect
* marks the source's active call; other numbers are inactive results; ? = inconclusive; . = no result given; ! = not active in a repeat; [ ] = dose if it differs, or a comment. Most compounds without a hit are left out; they make up all but 1.1% or so of the library. Unless noted, calls follow the shape of the dose curve; as a rule, active = well fitted curve in the direction sought with a large enough effect; inconclusive = small, poorly fitted or top-dose-only effect, or another doubt; inactive = no such curve, though single readings can be large; an effect the other way counts as inactive or inconclusive.

SMILES	Integrin act MD	ASM inhibitor	RXFP1 ag	gsp antag	gsp agonist	RXFP1 antag
Cc1ccc(C)c(CSc2nc3c([nH]c4ccccc43)c(=O)n2C)c1	.	.	0.5%	.	.	1.2
Cc1ccc(-n2ncc3c2CC(C)(C)CC3NC(=O)CCc2cccnc2)cc1 (centres undefined)	-23.5%	-0.9%	0.0%	-11.1%	0.6%[15.4 µM]	-4.0
Fc1ccc(Cc2cn3cc(-c4ccc(F)cc4)nc3s2)cc1	.	.	5.7%	.	.	.
Cc1nn(-c2ccccc2)c(N2CCCC2)c1/C=N/NC(=S)Nc1ccccc1F	-0.1%	6.7%	0.4%	-10.7%	-32.4%	-2.5
COc1ccc(OCC2CCNCC2)cc1	-10.6%	-3.3%	-1.2%	6.0%	-29.5%	1.8
Cc1ccc(NCc2nnc(SCC(=O)Nc3nnc(C)s3)n2C)cc1	10µM*	-0.4%	-2.0%	1.0%	-14.7%	-0.9
CCC1CN(C(=O)N2CCC(C(=O)NCCc3ccccc3C)CC2)c2ccccc2O1 (centres undefined)	.	.	-2.8%	.	.	-17.7
O=C(O)c1cccc(Cn2c(Cl)c(/C=N/Nc3ccccc3)sc2=O)c1	9.0%	-14.3%	-5.0%	-20.6%	-23.8%	-73.6*
O=C(NCCCCCCNC(=O)OCc1ccccc1)OCc1ccccc1	-9.2%	0.8%	.	1.4%	1.1%[15.4 µM]	0.7
O=[N+]([O-])c1ccc2nc(SCc3ccccc3Cl)sc2c1	4.2%	-5.4%	1.1%	25.1µM*	-12.0%	-7.2
CC(C)CNC(=O)CSc1nnc(-c2cccc(S(=O)(=O)N3CCCCC3)c2)o1	5.4%	-1.6%	1.2%	-12.8%	0.8%	-4.0
Cc1cccc2c(N=NC(=O)c3ccc(NS(=O)(=O)c4cccs4)cc3)c(O)[nH]c12	18.2%	-5.5%	0.0%	25.1µM*	-2.6%	-8.9
COc1cc(CCC(=O)Nc2ccc(Br)c(C(F)(F)F)c2)cc(OC)c1OC	-32.8%	-11.4%	-0.3%	28.2µM*	0.0%[15.4 µM]	-28.5
CC(=O)Nc1ccc(S(=O)(=O)NC2(C(F)(F)F)NC(=O)N(CCc3ccc(F)cc3)C2=O)cc1 (centres undefined)	.	.	17.3%	.	.	-9.3
COCC(C)N1C(=O)Cc2c1nc(N)c1c(N)nc(N3CCN(c4ccccc4F)CC3)c(C#N)c21 (centres undefined)	-37.9%	322.3%	18.6%	-13.9%	?	-60.1*
COc1ccc2c(c1)C(=NNc1ccc(C(=O)O)cc1)c1cc(OC)ccc1-2	0.3%	-11.6%	1.1%	-18.9%	12.6µM*	1.7
O=C(NCCc1ccc(F)cc1)N[C@@H](Cc1ccccc1)C(=O)O	11.2µM*	-1.3%	-0.6%	10.7%	-16.7%	4.4
COc1cc2c(=O)c(S(=O)(=O)c3ccc(C)cc3)cn(Cc3cccc(C)c3)c2cc1OC	.	.	2.1%	.	.	.
CCN(CC)C(=O)Cn1c(=O)n(-c2ccc(OC)cc2OC)c(=O)c2c(C)c(C(=O)N(CC)CC)sc21	.	.	0.3%	.	.	-4.4
CC(=O)c1nc(N2C(=O)CC(Cc3ccccc3)C2=O)sc1C (centres undefined)	13.3%	7.6%	10.2%	9.9%	15.8µM*	5.3
CN1/C(=C\C(=O)COC(=O)c2ccco2)C(C)(C)c2ccccc21	0.0%	70.2%	-1.5%	-0.2%	-12.2%	-4.3
CCC12CN3CC(C)(CN(C1)C3c1ccc(O)cc1O)C2=O (centres undefined)	.	.	-1.9%	.	.	-11.3
Cc1cc(NS(=O)(=O)c2ccc(Nc3nc(-c4ccc(C)c(C)c4)cs3)cc2)no1	12.1%	-11.1%	1.7%	22.4µM*	-7.1%	12.1
CC(C(=O)NCC1CCCCC1)N(C)Cc1ccc(Cl)cc1 (centres undefined)	-10.2%	-2.5%	5.0%	3.0%	-2.0%	-77.8*
COc1ccc(-n2c(Cc3cccs3)nnc2SCC(=O)Nc2ccc3c(c2)OCCO3)cc1	-28.5%	-8.1%	2.4%	31.6µM*	-27.8%	-16.7
SMILES	Integrin act MD	ASM inhibitor	RXFP1 ag	gsp antag	gsp agonist	RXFP1 antag
CCN(CC)c1ccc(S(=O)(=O)N2CCOCC2)cc1NC(=O)COC(=O)C1=COCCO1	9.8%	1.3%	.	11.5%	4.0%[15.4 µM]	-2.5
C=C(CCC(=O)c1ccccc1)C(=O)c1ccccc1	-48.6%	-3.0%	0.9%	9.1%	-11.5%	-66.8*
CC(=O)c1sc(N/N=C/c2cccc(O)c2)nc1C	16.4%	21.4%	0.7%	-9.8%	18.2%	.
COc1ccc(CN2CCN(c3ccc(F)cc3)CC2)c(OC)c1OC	-33.2%	3.4%	-4.9%	-1.6%	13.1%	.
COc1cccc(C2C(C(=O)c3cccs3)=C(O)C(=O)N2CCN2CCOCC2)c1 (centres undefined)	2.1%	-1.4%	8.2%	4.8%	30.0%	-0.4
Cc1cc(=O)[nH]c(SCC(=O)c2c(N)n(C)c(=O)n(C)c2=O)n1	10.4%	1.9%	?	35.6%	25.1µM*	13.0
Nc1ncnc2c1ncn2Cc1c(F)cccc1Cl	.	.	.	.	.	-5.8
C=CCn1c(=O)[nH]c2cc(C(=O)N3CC=C(c4ccccc4)CC3)ccc2c1=O	-10.6%	41.4%	1.2%	-24.6%	-19.6%	-72.3*
Cc1ccc(NC(=O)Cn2c(=O)n(-c3ccccc3)c(=O)c3ccc(C(=O)NCc4ccc5c(c4)OCO5)cc32)cc1	.	.	22.4µM*	.	.	.
Cc1ccc(C(=O)Nc2cccc(O)c2)cc1S(=O)(=O)N1CCCCCC1	-16.6%	-5.0%	-1.2%	-7.5%	-5.0%	-82.8*!
C=CCc1ccccc1OCCSc1nc(-c2ccccc2F)nc2cc(=O)[nH]n12	.	.	10.5%	.	.	.
COc1ccc(OCC(=O)Nc2ccc(C(=O)Nc3ccccc3C(=O)O)cc2)cc1	14.0%	0.8%	1.6%	39.8µM*	16.4%	-16.5
Cc1cc(C(=O)OCC(=O)c2ccc(Br)s2)no1	-13.8%	0.2%	?	26.4%	35.5µM*	3.5
CCCCSc1n[nH]c(=S)c2nc[nH]c12	0.0%	-1.3%	.	7.5%	?	28.7
O=C(CCCCCCCC(=O)c1ccccc1)c1ccccc1	4.5%	8.3%	1.6%	2.4%	?	-5.4
CCCCNc1c(-c2ccc(OC)c(SC(C)CC)c2)nc2ccc(C)cn12 (centres undefined)	-40.4%	235.2%	.	28.2µM*	.	.
Oc1ccc(CNc2ccc(C(F)(F)F)cc2Cl)c2cccnc12	.	.	1.1%	.	.	.
CC(O)CNCCCOc1ccc(Cl)cc1C(C)(C)C (centres undefined)	-71.9%	-4.1%	-0.7%	0.9%	-21.6%[15.4 µM]	-61.5*
CC(=O)N1CCN(C(=O)CCc2nc3ccccc3c(=O)[nH]2)CC1	-3.2%[7.66 µM]	1.0%	0.0%	4.5%	-36.9%	-6.4
